Rv3671c protease: inhibits the M. tuberculosis serine protease Rv3671c | P9WHR9 | inhibition, % at 5.96 µM | 320,000 tested, 0.048% active; in the data active = inhibition above about 38%;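 also: extracellular domain of Rv3671c used as enzyme; 0% = enzyme with DMSO and 100% = no enzyme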
GDH-TPI counter-1: counter-screen for M. tuberculosis FBA inhibitors: GDH-TPI coupled enzymes | GDH-TPI coupled enzyme counterscreen, NADH absorbance | inhibition, % at 4.8 µM | 360,000 tested, 1.2% active | AID 588335; in the data active = inhibition above about 30%;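 also: 0% = DMSO wells and 100% = wells lacking the enzyme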
FBA Mtb inh: inhibitors of M. tuberculosis fructose-bisphosphate aldolase; purified M. tuberculosis FBA, fluorescence read-out; inhibition, % at 1 µM; 360,000 tested, 2.3% active; AID 588726;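 also: 0% = vehicle and 100% = reference inhibitor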
Target sequence (P9WQA3 whole entry, looked up): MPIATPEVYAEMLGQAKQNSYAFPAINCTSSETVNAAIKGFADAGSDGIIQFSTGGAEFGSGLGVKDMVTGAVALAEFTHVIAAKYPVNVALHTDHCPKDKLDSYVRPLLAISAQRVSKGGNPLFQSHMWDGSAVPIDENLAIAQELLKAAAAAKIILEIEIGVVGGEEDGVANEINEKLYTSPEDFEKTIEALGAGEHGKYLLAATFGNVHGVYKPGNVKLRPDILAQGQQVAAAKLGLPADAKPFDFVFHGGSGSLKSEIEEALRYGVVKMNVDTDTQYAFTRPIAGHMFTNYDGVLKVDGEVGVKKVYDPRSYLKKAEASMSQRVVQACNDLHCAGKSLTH
FadD28 binding: M. tuberculosis FadD28 bisubstrate binding inhibition; FadD28 bisubstrate probe binding, fluorescence polarization; inhibition, % at 12.5 µM; 360,000 tested, 0.22% active; in the data active = inhibition above about 8.5%, passing the limit was not always enough
BioA inh: blocks M. tuberculosis BioA enzyme activity | purified M. tuberculosis BioA enzyme, plate reader | AID 602481 | inhibition, % at 9.99 µM | 360,000 tested, 0.096% active; in the data active = inhibition above about 40%
Mtb FBA confirm: Mtb FBA inhibition, confirmed. shares compounds with FBA Mtb inh. inhibition, % at 1 µM. AID 651616. 5,600 tested, 78% active. purified M. tuberculosis FBA, fluorescence read-out;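 also: 0% = vehicle wells and 100% = reference inhibitor wells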
GDH-TPI counter-2: inhibits GDH-TPI coupling enzymes, flagging Mtb FBA hits. AID 652141. inhibition, % at 1 µM. shares compounds with FBA Mtb inh. GDH-TPI coupled enzyme counterscreen, fluorescence. 5,600 tested, 81% active; in the data active = inhibition above about 10%
Starred values were filed as active, the others as inactive. An excerpt weighted towards active compounds, which were near 3% of everything screened. Rule as the data show it, unless noted: active = inhibition above about 27%; inactive = the rest.

`CN1C(=O)CSc2ccc(NC(=O)NCc3ccccc3)cc21` gave Rv3671c protease 2, GDH-TPI counter-1 6, FBA Mtb inh 3 and FadD28 binding -1.
For CCOC(=O)NN1C(=O)c2ccccc2NC1c1ccccn1 (stereo unspecified) the results were Rv3671c protease -1, GDH-TPI counter-1 4, FBA Mtb inh 30*, FadD28 binding -1, BioA inh 2, Mtb FBA confirm 105* and GDH-TPI counter-2 77*.
CCOc1ccc(-c2cc(C)n3nc(C(N)=O)cc3n2)cc1 was read as Rv3671c protease 4, GDH-TPI counter-1 5, FBA Mtb inh 52*, FadD28 binding -4, BioA inh 1, Mtb FBA confirm -2 and GDH-TPI counter-2 -1.
Screening O=c1[nH]c(/C=C/c2cccc3ccccc23)nc2ccccc12 returned Rv3671c protease -17, GDH-TPI counter-1 9, FBA Mtb inh 2 and FadD28 binding -4.
`COc1ccc(CC(N)c2csc(Nc3ccc(C(=O)c4ccccc4)cc3)n2)cc1` (stereo unspecified) gave GDH-TPI counter-1 16, FBA Mtb inh 1, FadD28 binding -11 and BioA inh 0.
For Cc1cc(O)c(C(C[N+](=O)[O-])c2ccc(Cl)cc2)c(=O)o1 (stereo unspecified) the results were Rv3671c protease 9, GDH-TPI counter-1 9, FBA Mtb inh 102*, FadD28 binding 1, BioA inh -6, Mtb FBA confirm -1 and GDH-TPI counter-2 -4.
Screening COc1ccc(NC(=S)Nc2cccc3ccccc23)cc1OC returned Rv3671c protease 2, GDH-TPI counter-1 7, FBA Mtb inh 42*, FadD28 binding -2, BioA inh -3, Mtb FBA confirm 35* and GDH-TPI counter-2 33*.
For OC[C@@H]1[C@@H](c2ccc(-c3cccnc3)cc2)[C@@H]2CN(CC3CC3)CCCCN12 the results were BioA inh 6.
For N#Cc1c(-c2ccc3c(c2)OCO3)csc1N the results were Rv3671c protease 9, GDH-TPI counter-1 6, FBA Mtb inh 1, FadD28 binding 0 and BioA inh 10.
For COc1cc(C2NC(=O)NC(C)=C2C(=O)OCC2CCCCC2)cc(Cl)c1O (stereo unspecified) the results were Rv3671c protease -4, GDH-TPI counter-1 17, FBA Mtb inh 1, FadD28 binding -3 and BioA inh 2.
Screening CCNC(=O)C[C@H]1CC[C@@H]2[C@H](COC[C@H](O)CN2Cc2ccncc2)O1 returned BioA inh -1.
CCN(CC)CCCNC(=O)c1cn(CCOC)c(=O)c2c1c1ccccc1n2C was read as Rv3671c protease 0, GDH-TPI counter-1 5, FBA Mtb inh 29*, FadD28 binding -1, BioA inh 0, Mtb FBA confirm 102* and GDH-TPI counter-2 96*.
For Cc1ccc(/C=N/Nc2cccc(C(=O)O)c2)s1 the results were Rv3671c protease 9, GDH-TPI counter-1 16, FBA Mtb inh -1, FadD28 binding 4 and BioA inh -1.
CC(=O)N1CCN(c2cc3c(cc2F)c(=O)c(C(=O)O)cn3C2CC2)CC1 was read as Rv3671c protease 0, GDH-TPI counter-1 1, FBA Mtb inh 30*, FadD28 binding -2, Mtb FBA confirm 187* and GDH-TPI counter-2 140*.
Screening COc1ccc(-c2nc3ccc(C(=O)NCCCN4CCOCC4)cc3nc2-c2ccc(OC)cc2)cc1 returned Rv3671c protease -30, GDH-TPI counter-1 -7, FBA Mtb inh 5, FadD28 binding -10 and BioA inh 8.
C[C@]12c3[nH]c4cc(-c5ccco5)ccc4c3CCN1C(=O)[C@@H](CC(=O)NCc1ccco1)C[C@@H]2C(=O)N1CCOCC1 was read as GDH-TPI counter-1 7, FBA Mtb inh 31*, FadD28 binding -4, BioA inh -1, Mtb FBA confirm 174* and GDH-TPI counter-2 148*.
N#CCSc1n[nH]c2nc3c(c(=O)n12)C1(CCCCC1)Cc1ccccc1-3 was read as Rv3671c protease 7, GDH-TPI counter-1 3, FBA Mtb inh 28*, FadD28 binding 1, BioA inh 8, Mtb FBA confirm -1 and GDH-TPI counter-2 -3.
Screening O=C1c2ccccc2NC(c2ccccc2O)N1O (stereo unspecified) returned Rv3671c protease -4, GDH-TPI counter-1 -12, FBA Mtb inh 3, FadD28 binding -3 and BioA inh 1.
Cc1ccc(-n2nc3ccc(N)cc3n2)cc1Cl was read as Rv3671c protease -14, GDH-TPI counter-1 6, FBA Mtb inh 28*, FadD28 binding 0, BioA inh 0, Mtb FBA confirm 59* and GDH-TPI counter-2 47*.
For C[C@@H]1CCCCO[C@H](CN(C)S(=O)(=O)c2cn(C)cn2)[C@@H](C)CN([C@H](C)CO)C(=O)c2cc(NC(=O)Nc3ccc(F)cc3)ccc2O1 the results were BioA inh 3.
`O=C(O)CCCCCNS(=O)(=O)c1ccc2c3c(cccc13)C(=O)N2` gave GDH-TPI counter-1 10, FBA Mtb inh 40*, FadD28 binding -3, BioA inh 1, Mtb FBA confirm 90* and GDH-TPI counter-2 67*.
COCC(=O)N(C)C[C@@H]1Oc2ncc(-c3cccc(OC)c3)cc2C(=O)N([C@H](C)CO)C[C@H]1C was read as BioA inh 1.
Screening Cc1c(NCc2cc(Cl)cc(Cl)c2O)c(=O)n(-c2ccccc2)n1C returned Rv3671c protease 7, GDH-TPI counter-1 -3, FBA Mtb inh 4, FadD28 binding -5 and BioA inh -2.
COc1ccc(-c2oc3ncnc(NCCCN(C)C)c3c2-c2ccc(OC)cc2)cc1 was read as Rv3671c protease 2, GDH-TPI counter-1 16, FBA Mtb inh 46*, FadD28 binding 1, BioA inh 5, Mtb FBA confirm 69* and GDH-TPI counter-2 72*.
Screening COc1ccc(C(O)c2ncc(-c3ccc4ccccc4c3)[nH]2)cc1 (stereo unspecified) returned GDH-TPI counter-1 5, FBA Mtb inh 32*, FadD28 binding -1, BioA inh -1, Mtb FBA confirm active and GDH-TPI counter-2 active.
C[C@@H]1CCCCO[C@@H](CN(C)S(=O)(=O)c2ccccc2)[C@@H](C)CN([C@@H](C)CO)C(=O)c2cc(NC(=O)Nc3ccc(C(F)(F)F)cc3)ccc2O1 was read as BioA inh -1.
For COc1ccc(-c2cc3nc(NCCN4CCCC4)n(C)c(=O)c3s2)cc1OC the results were GDH-TPI counter-1 20, FBA Mtb inh 39*, FadD28 binding -4, BioA inh 1, Mtb FBA confirm 96* and GDH-TPI counter-2 73*.
Screening COCCn1c(=NC(=O)/C=C/c2ccccc2Cl)sc2cc(NC(C)=O)ccc21 returned Rv3671c protease -6, GDH-TPI counter-1 16, FBA Mtb inh 4 and FadD28 binding -5.
`COCC(=O)N(C)C[C@H]1Oc2cc(C#CCC3CCCC3)ccc2S(=O)(=O)N([C@H](C)CO)C[C@@H]1C` gave BioA inh 6.

Compound activity deposited in PubChem by several laboratories.
